# In all, about 33,000 sequences were measured (“E-score (-0.5 to 0.5)”: median about -0.01, highest 2% from about 0.26 on). Shown is part of a subset that was picked to be rich in the highest values.
# Target: Ste12 (UniProt P13574)
# Assay: PBM E-score (8-mer binding enrichment) (E-score (-0.5 to 0.5)); higher = stronger / more preferred TF binding
# Settings: protein concentration: 200 nM; construct: GST-DNA-binding domain
# Experimental: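 Universal 'all 10-mer' protein binding microarrays (Agilent AMADID 015681) probed with GST-tagged S. cerevisiae TFs (full-length or DBD) made by in vitro transcription/translation (PURExpress), about 100-200 nM. Bound TF was detected with fluorescent anti-GST. Each ungapped 8-mer (which stands for itself and its reverse complement) is scored by the PBM enrichment score (E-score), a modified Wilcoxon-Mann-Whitney statistic from -0.5 to +0.5, computed with the Universal PBM Analysis Suite. Scale: above 0.35 generally sequence-specific binding.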
# Sequence of UniProt P13574 (P13574 whole entry): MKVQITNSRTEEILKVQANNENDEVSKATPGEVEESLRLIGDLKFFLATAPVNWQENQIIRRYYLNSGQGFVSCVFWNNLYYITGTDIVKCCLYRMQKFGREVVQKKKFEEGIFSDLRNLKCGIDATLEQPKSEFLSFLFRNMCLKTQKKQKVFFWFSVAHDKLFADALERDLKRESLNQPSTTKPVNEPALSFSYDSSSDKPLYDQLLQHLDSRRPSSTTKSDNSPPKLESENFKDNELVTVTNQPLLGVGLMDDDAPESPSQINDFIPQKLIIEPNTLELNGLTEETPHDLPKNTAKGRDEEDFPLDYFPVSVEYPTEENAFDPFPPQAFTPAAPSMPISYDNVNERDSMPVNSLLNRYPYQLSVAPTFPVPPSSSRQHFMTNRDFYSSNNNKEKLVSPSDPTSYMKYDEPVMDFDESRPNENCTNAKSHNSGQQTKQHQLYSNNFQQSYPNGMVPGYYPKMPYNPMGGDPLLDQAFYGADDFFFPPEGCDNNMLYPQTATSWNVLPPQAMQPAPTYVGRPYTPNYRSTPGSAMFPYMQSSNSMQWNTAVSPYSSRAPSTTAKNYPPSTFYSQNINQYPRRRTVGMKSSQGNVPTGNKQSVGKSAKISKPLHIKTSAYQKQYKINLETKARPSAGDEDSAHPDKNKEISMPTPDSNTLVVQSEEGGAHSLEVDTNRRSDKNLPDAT
row,Sequence,PBM E-score
1,CCCCAAGC,0.176
2,AAGCCGGC,0.0834
3,ATAGGGCA,-0.109
4,CGTTTTAG,0.215
5,CAAAACGC,0.229
6,CTCTTTAC,0.0191
7,CAAACCCA,0.262
8,GTGATACA,0.195
9,GTTTGATA,0.301
10,CCGTTTAA,0.135
11,TCCTGAAA,0.25
12,CGATCTCC,-0.108
13,CATGGCAA,0.0424
14,TCAGGTCA,-0.015
15,GATGGTTA,-0.0584
16,CGCTTCGA,-0.0748
17,AGTTGACG,0.019
18,CGAAAAAA,0.308
19,TTAATTAA,0.245
20,CCGCATCC,-0.0589
21,AACAGTAT,0.108
22,GGTGAAAA,0.0914
23,ATTTGTAG,0.127
24,AAGTTTCG,0.175
25,TGGCCAAA,0.0505

row,Sequence,PBM E-score
1,GAAAACAA,0.197
2,AGTGGAAA,-0.0995
3,ATGAGACA,0.338
4,GGGGGGGA,-0.298
5,TATGATAA,0.131
6,ATGTTCCA,0.18
7,CGTGTGAC,-0.0425
8,ATTCGAAC,0.105
9,TTAACTAA,0.221
10,CTGTGCAA,-0.101
11,ATGTCTCG,-0.114
12,GATGAATC,0.0548
13,GTTATGAA,0.221
14,CAAAATAA,0.33
15,AACCGCCC,0.00313
16,CTTGCATA,-0.045
17,CAACAGCA,0.021
18,GATTTCCC,-0.0998
19,ACTGTTTG,0.188
20,AGGGCGGC,-0.0895
21,ACCAACAA,0.269
22,CTCCAGAA,-0.152
23,GTGCAAGA,-0.145
24,AGTTTGCG,0.122
25,AAACATAG,0.205

row,Sequence,PBM E-score
1,CAATGATA,0.074
2,GGTGCGAA,0.2
3,AGTAAAAC,0.168
4,CCGTTTTA,0.304
5,ATTATCCC,0.0652
6,AGCTAGCT,-0.0845
7,CTTTCTTA,0.0052
8,CCAACCGA,0.0461
9,TTACCGAA,0.276
10,CAATGTGC,-0.133
11,AAATATGT,0.226
12,AGTGCGCC,-0.156
13,ACCCCACT,0.0311
14,CAACAGCC,-0.0347
15,AGGAAACC,-0.0955
16,ATATGATA,0.271
17,CTCACCAA,0.284
18,ACCACTTG,0.0214
19,ATGTTTAG,0.214
20,CTATTTAA,0.194
21,CCGTTGAA,0.0239
22,TCGGCCGA,0.0948
23,ACTATGCG,0.0582
24,TATTTTAA,0.301
25,CAAAATAG,-0.0251

row,Sequence,PBM E-score
1,CTTAAAAC,0.352
2,CGACAGAC,-0.00066
3,GATAAAAA,0.277
4,CAATTTAA,0.2
5,ACGTTTTA,0.295
6,CAAAAACC,0.128
7,AAATATTA,0.352
8,CACAACTA,0.153
9,AGGAGCAA,-0.108
10,AAAGATAC,0.0821
11,ACAAACCA,0.00217
12,CATTAGTA,0.071
13,GGAGGGAA,-0.0917
14,ACCTCATC,-0.0717
15,CAGGGTAG,-0.114
16,ATTTCAAC,0.161
17,ATAAAAAT,0.241
18,TGTTGTAA,0.28
19,TCATGACA,0.178
20,AGTTATAA,0.133
21,ACCCAAAA,0.13
22,CCTCAAAA,0.198
23,ACCCCACC,0.373
24,CTAGATTA,-0.0366
25,CGCGGCGA,0.126

row,Sequence,PBM E-score
1,TACGTCGA,0.0119
2,AAACAACT,0.174
3,GATCGTGC,0.0893
4,CATATATG,0.18
5,ATCCGAAT,0.192
6,TGATTACA,-0.00637
7,ATGAAAAT,0.166
8,CAATCATC,-0.0782
9,ATTTGTTC,0.266
10,AAACATTC,0.12
11,GAGACCTA,-0.0109
12,CCCCTACC,0.0111
13,CGGTCGAA,0.00203
14,AAAAAACA,0.331
15,CCCGTTTC,0.274
16,AAAACTCG,0.125
17,CGAGGGGA,0.0767
18,TATTAAAA,0.341
19,GGACATAA,0.0357
20,CGTTCGCA,-0.119
21,AAAAAAAC,0.331
22,CTAACAGA,0.153
23,AGATACAA,0.135
24,GTAATTTA,0.223
25,CCGGAACC,0.0511

row,Sequence,PBM E-score
1,GTTTTTGA,0.236
2,ACTAAAAT,0.27
3,GAAACAAC,0.334
4,GCCTCCCC,0.305
5,ACTAAAGC,0.0971
6,AAATATAT,0.273
7,CGGTGAAA,0.245
8,AGCTTGAA,-0.0125
9,TGACCTCA,-0.0719
10,CGAAACAG,0.244
11,AAGCAGTG,0.0293
12,CGTGAAAC,0.364
13,TCATTTCA,0.242
14,CTCCCCGC,0.386
15,AAACCGTT,0.00687
16,ATCAAACC,0.217
17,CTTTGAGA,0.114
18,TAAGTGCA,-0.104
19,TCACGGAA,0.135
20,AGAAGACT,-0.22
21,ATGCTTAG,-0.205
22,CCTCCCCG,0.283
23,ATGTTTGC,0.0377
24,AGAAAAAC,0.146
25,AACAATAA,0.301

row,Sequence,PBM E-score
1,TACAAACA,0.21
2,AAAACGCG,0.285
3,TGTTACAA,0.387
4,AATGAACC,0.105
5,AGTCTAAT,0.00604
6,ATACCAGG,0.0311
7,GGTCACAA,-0.022
8,CACTCGCC,-0.0182
9,GTGTGTCA,0.321
10,CTGTAAAA,0.219
11,CGCGCGCG,0.262
12,CGGTACTA,-0.0556
13,CAAACCGC,0.00675
14,ACAGTTTG,0.016
15,ATGGACCG,-0.00313
16,ACCCCACG,-0.159
17,ATTAAACC,0.156
18,AGACCTAG,-0.0522
19,GCGGTCAA,-0.0277
20,CTTCTAAC,-0.0172
21,ATACGGCG,0.15
22,CACTGTTA,-0.0596

# Source: the supplement of paper PMC3334620
